We go through two molecules from PubChem BioAssay AID2284065 (EPA ToxCast).

Calls of active or inactive are those of the source. How the source made its calls: active means hit-call score of the fitted dose curve at least 0.9, where 1 is the maximum; inactive means score below 0.9.

CYP2C8, CYP2C8 (gene 1558), sequence (P10632 whole entry, looked up): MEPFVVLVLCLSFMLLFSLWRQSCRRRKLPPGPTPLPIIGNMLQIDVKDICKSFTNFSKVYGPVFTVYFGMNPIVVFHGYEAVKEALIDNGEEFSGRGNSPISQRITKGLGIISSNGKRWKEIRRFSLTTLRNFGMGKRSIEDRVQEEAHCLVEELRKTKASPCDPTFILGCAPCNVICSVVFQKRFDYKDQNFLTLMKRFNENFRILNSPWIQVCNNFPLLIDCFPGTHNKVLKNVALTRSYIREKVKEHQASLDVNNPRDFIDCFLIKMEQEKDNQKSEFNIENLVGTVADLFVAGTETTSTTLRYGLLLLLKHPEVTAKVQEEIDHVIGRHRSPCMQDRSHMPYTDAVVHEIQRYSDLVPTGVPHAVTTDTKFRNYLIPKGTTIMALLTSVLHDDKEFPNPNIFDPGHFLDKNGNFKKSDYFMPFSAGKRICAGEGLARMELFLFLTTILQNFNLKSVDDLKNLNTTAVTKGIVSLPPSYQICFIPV

The assay addresses CYP2C8, CYP2C8 (gene 1558) (UniProt P10632). Briefly: ERF_FR_ADME_hCYP2C8: Eurofins (ERF) CYP450-related Enzyme Activity (ADME) Assay for CYP2C8. As for the experimental part: ERF_FR_ADME_hCYP2C8 is a biochemical, single-readout assay that uses extracted gene-proteins in a cell-free assay. Measurements were taken 0.16 hour after chemical dosing in a 96-well plate. See CYP2C8 inhibition (HLM, amodiaquine substrate).ERF_FR_ADME_hCYP2C8 is an assay component calculated from the ERF_FR_ADME_hCYP2C8 assay. It is designed to measure enzyme activity using a type of enzyme reporter as detected by peak area response of desethylamodiaquine with HPLC-MS/MS technology.Data from the assay component ERF_FR_ADME_hCYP2C8 was analyzed at the assay endpoint, ERF_FR_ADME_hCYP2C8, in the positive analysis fitting direction relative to acetonitrile as the negative control and baseline of activity. Using a type of enzyme reporter, loss-of-signal activity can be used to understand changes in enzymatic activity as they relate to gene CYP2C8. To generalize the intended target to other relatable targets, this assay endpoint is annotated to the cyp intended target family, where the subfamily is […].
Assay cells are incubated for 10 minutes at 37C with 10 uM amodiaquine.
Usually AC50 stands for the concentration giving half of the maximal activity seen. Regarding `CCCCC[C@H](O)CC(=O)CCc1ccc(O)c(OC)c1`, the AC50 was 2.27 µM (active).
Next, `COc1cc(CCC(=O)CC(=O)CCc2ccc(O)c(OC)c2)ccc1O`: 1.83 µM (active).
